# Measurements reported in ChEMBL document CHEMBL3988442, “University of Dundee, Small-Polar-MMV Screening Library” (2021).
# About 13,000 (27%) of roughly 48,000 compounds showed an effect of 50% or more. The list shows a part of the results.
# System: Wolbachia pipientis
# Assay: Anti-Wolbachia Cell-Based Screen
# Assay type: functional
# Set-up: scale not given: in the data most compounds retested in dose-response had high values
# Details: 5 µM
row,SMILES,Percent Effect [%]
1,COc1c(C2CCCN2C(=O)c2ccc(C#N)cc2)c(C)nn1C (stereo unspecified),98.09
2,CC(C)[C@H]1CN(CCS(C)(=O)=O)C[C@@H]1NC(=O)c1ccc(=O)[nH]c1,-6.33
3,CN(C)C1(CNC(=O)c2c(O)cc(Cl)cc2Cl)CCOCC1,85.78
4,Cc1nc(C(=O)N2CCC(c3cc(CCO)n(C)n3)C2)co1 (stereo unspecified),113
5,Cc1cc(N(C)C)nc(C2COCCN2Cc2csc(C)n2)n1 (stereo unspecified),76.41
6,N#Cc1cccnc1NCc1cccc(C(=O)NCC2CCCCO2)c1 (stereo unspecified),-17.65
7,Cc1cnn(CC2CCCN2Cc2coc(-c3ccccc3)n2)c1 (stereo unspecified),17.84
8,Cc1nc(CNC(=O)C(C)Oc2ccccc2F)no1 (stereo unspecified),94.07
9,Cc1nsc(N2CCN(CC(=O)NCc3cccnc3)CC2)n1,1.2
10,CCCc1nnc2sc(-c3cc(C(C)C)n[nH]3)nn12,120.9
11,CC(=O)N1CCc2ncn(C)c2C1C(=O)N1CCCC1.O=C(O)C(F)(F)F (stereo unspecified),-4.032
12,CCCn1cc(C(=O)N2CCCC(Cc3nccs3)C2)cn1 (stereo unspecified),95.18
13,CC(O)C1CCN(C(=O)CCOc2ccccc2F)CC1 (stereo unspecified),86.99
14,CCN(CC)CCN(CC(C)C)c1cc(C(F)(F)F)nc2ncnn12,-0.1585
15,Cc1ccc([C@@H]2CN(C(=O)c3cc[nH]c3)C[C@H]2NC(=O)C2CC2)cc1,18.05
16,CC(C)NC(=O)c1ccc2c(c1)C(c1nc[nH]n1)CN2C (stereo unspecified),-2.409
17,CS(=O)(=O)c1cccc(Cl)c1C(=O)NCCN1C(=O)CCC1=O,-4.304
18,Cc1csc(N(C)C(=O)C(c2c(F)cccc2Cl)N(C)C)n1 (stereo unspecified),1.249
19,O=C(NCc1c(F)cccc1Cl)c1cc(CN2CCCC(O)C2)on1 (stereo unspecified),-0.1537
20,Cc1nnc(CN2CCN(Cc3nccn3C)CC2)n1C,-10.76
21,CC(=O)NC(C(=O)N1CCn2cncc2C1)C(C)C (stereo unspecified),3.291
22,O=C(O)C(F)(F)F.O=C(O)C(F)(F)F.O=C(O)C(F)(F)F.c1cc(CN2C[C@@H]3OCCN(CCN4CCCC4)[C@@H]3C2)cs1,-11.54
23,COc1ccc(CN2CCN(c3nccnc3OC)CC2=O)cc1,-6.7
24,Cc1ccc(-c2ccnc(N3CCC4(CCO4)CC3)n2)c(C)n1,1.011
25,O=C(c1cccnc1N1CCOCC1)N1CCCC(n2ccnc2)C1 (stereo unspecified),-11.91
26,Cc1cccc(NC(=O)NCC2(N3CCOCC3)CCSC2)c1 (stereo unspecified),9.501

row,SMILES,Percent Effect [%]
1,CNC(=O)CN1CCOC(c2cccc(N)n2)C1 (stereo unspecified),126.4
2,O=C(CN1CCN(c2ccccc2F)CC1)Nc1ccc(Cl)cn1,4.247
3,COCCN1CCN(C(=O)c2ccccc2C(C)=O)[C@H]2CS(=O)(=O)C[C@H]21,-3.299
4,Cc1noc(CS(=O)(=O)CC(=O)NC(C)c2ccccc2)n1 (stereo unspecified),-0.1878
5,CCN(CC)Cc1cc(C(=O)N2CCC3(CCN(C)CC3)C2)c(C)o1,8.973
6,CCN1CCN(CC(O)c2ccc(F)cc2)CC1 (stereo unspecified),5.506
7,CCOc1ccc(Cl)c(C(=O)N2CCN(c3ccncc3)CC2)n1,119.1
8,CCOCC1CN(C(=O)c2cccs2)Cc2nn(C)cc21 (stereo unspecified),-4.192
9,CC(C)Cn1cnc(S(=O)(=O)Nc2cccnc2-n2cccn2)c1,-21.79
10,CCCNC(=O)c1ccc2c(c1)C(=O)N(CC(C)C)C2=O,12.13
11,Cc1cc(NC(=O)CN(c2ccccc2)C(C)C)on1,-6.846
12,Cc1ccc(C2(CN3CCN(Cc4cn(C)nc4C)CC3)CC2)cc1.Cl,115.4
13,Cc1ccc(CN2CCc3c(C(=O)N(C)C)n[nH]c3C2)o1,-11.98
14,O=C(O)[C@@H]1CN(C(=O)c2ccc3nccnc3c2)C[C@H]1c1ccncc1,-8.549
15,Cc1nc(-n2cnnc2)ccc1-c1cccc2c1CCNC2,-4.509
16,CN(C)CCOCc1nnc2n1CCN(Cc1cccs1)CC2.O=C(O)C(F)(F)F.O=C(O)C(F)(F)F,101.6
17,CN(C(=O)c1ccncc1)c1ccccc1S(C)(=O)=O,8.968
18,Cn1cc(C2CN(C(=O)Cc3coc(-c4ccccc4)n3)CCO2)cn1 (stereo unspecified),-11.89
19,Cc1ccc(N2C[C@@H]3CN(C(=O)NC4CCCC4)C[C@]3(C(=O)O)C2)nn1,-11.61
20,CCc1nc(C2CCCN2C(=O)c2ccc(=O)n(CC)n2)no1 (stereo unspecified),-10.47
21,CC(=O)Nc1nc(C(=O)NC(C)c2ccc3c(c2)OCCO3)cs1 (stereo unspecified),7.281
22,Cc1cc(C(=O)N2CCOC(c3ccc(Cl)c(Cl)c3)C2)[nH]n1 (stereo unspecified),-12.35
23,CCN(CC)S(=O)(=O)N1C[C@@H](c2ccccc2)[C@H]2[C@H]1CCCCCN2C,163.4
24,CCOCC(=O)NCCc1nc(C2CC2)cc(C(F)(F)F)n1,130.2
25,O=C(c1cccc(-n2cccn2)c1)N1CCOC(CCO)C1 (stereo unspecified),-0.5625
